# HP1b binding inh: HTS for Inhibitors of HP1-beta Chromodomain Interactions with Methylated Histone Tails. 390,000 compounds, 0.56% hits. AID 540317, 2011. Chromobox protein homolog 1 (Homo sapiens), P83916. Potency, µM (doses to about 114 µM), hits mostly inhibitors. AlphaScreen HP1-beta / biotin-H3K9me3 peptide binding; further: nearly all actives have a fitted effect of over 70% in size
#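 Compound inhibition of the preformed complex between 50 nM HP1-beta and 50 nM biotinylated H3K9me3 peptide was read by AlphaScreen. Buffer was PBS pH 7.4 with 0.01% Tween-20. Incubations ran 30 min at room temperature, with 10 ug/mL donor/acceptor beads.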
# Sfp PPTase inh: qHTS Assay for Inhibitors of Bacillus subtilis Sfp phosphopantetheinyl transferase (PPTase). 310,000 compounds, 3.5% hits. Potency, µM, hits mostly inhibitors. Biochemical Sfp PPTase activity, qHTS;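 further: the enzyme is Sfp with the accession as filed and its product quenches rhodamine fluorescence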
#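 Fluorescence-quenching assay: 15 nM Sfp-PPTase preincubated 15 min at room temperature with compound, then 5 uM rhodamine-CoA and 12.5 uM BHQ-2-labelled YbbR peptide added. Fluorescence (ex 525/em 598 nm) read at start and after 30 min; difference gives rate.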
# G9a inh: qHTS Assay for Inhibitors of Histone Lysine Methyltransferase G9a. Histone-lysine N-methyltransferase EHMT2 (Homo sapiens), Q96KQ7. G9a H3K9 monomethylation, AlphaScreen, 2 h. Potency, µM (titrated, usually from 102 µM), usual class: inhibitors. 350,000 compounds, 8.8% hits. AID 504332, 2011; further: nearly all actives have a fitted effect of over 75% in size
#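 Readings reflect AlphaScreen signal from monomethyl-H3K9 antibody detection. HMT at 20 nM; substrate b-H3K9 500 nM; cofactor SAM 20 uM; 2 h RT reaction; compounds tested as titrations in qHTS with 15 min preincubation.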
# JMJD2A Tudor: qHTS Assay for Inhibitors of JMJD2A-Tudor Domain. Lysine-specific demethylase 4A (Homo sapiens), O75164. AlphaScreen JMJD2A-Tudor / H3K4me3 peptide binding. Potency, µM (doses to about 114 µM), most hits filed as inhibitors. 390,000 compounds, 4.4% hits. AID 504339, 2011; further: nearly all actives have a fitted effect of over 50% in size
# Target sequence (O75164 whole entry, looked up, the tested form may be a part): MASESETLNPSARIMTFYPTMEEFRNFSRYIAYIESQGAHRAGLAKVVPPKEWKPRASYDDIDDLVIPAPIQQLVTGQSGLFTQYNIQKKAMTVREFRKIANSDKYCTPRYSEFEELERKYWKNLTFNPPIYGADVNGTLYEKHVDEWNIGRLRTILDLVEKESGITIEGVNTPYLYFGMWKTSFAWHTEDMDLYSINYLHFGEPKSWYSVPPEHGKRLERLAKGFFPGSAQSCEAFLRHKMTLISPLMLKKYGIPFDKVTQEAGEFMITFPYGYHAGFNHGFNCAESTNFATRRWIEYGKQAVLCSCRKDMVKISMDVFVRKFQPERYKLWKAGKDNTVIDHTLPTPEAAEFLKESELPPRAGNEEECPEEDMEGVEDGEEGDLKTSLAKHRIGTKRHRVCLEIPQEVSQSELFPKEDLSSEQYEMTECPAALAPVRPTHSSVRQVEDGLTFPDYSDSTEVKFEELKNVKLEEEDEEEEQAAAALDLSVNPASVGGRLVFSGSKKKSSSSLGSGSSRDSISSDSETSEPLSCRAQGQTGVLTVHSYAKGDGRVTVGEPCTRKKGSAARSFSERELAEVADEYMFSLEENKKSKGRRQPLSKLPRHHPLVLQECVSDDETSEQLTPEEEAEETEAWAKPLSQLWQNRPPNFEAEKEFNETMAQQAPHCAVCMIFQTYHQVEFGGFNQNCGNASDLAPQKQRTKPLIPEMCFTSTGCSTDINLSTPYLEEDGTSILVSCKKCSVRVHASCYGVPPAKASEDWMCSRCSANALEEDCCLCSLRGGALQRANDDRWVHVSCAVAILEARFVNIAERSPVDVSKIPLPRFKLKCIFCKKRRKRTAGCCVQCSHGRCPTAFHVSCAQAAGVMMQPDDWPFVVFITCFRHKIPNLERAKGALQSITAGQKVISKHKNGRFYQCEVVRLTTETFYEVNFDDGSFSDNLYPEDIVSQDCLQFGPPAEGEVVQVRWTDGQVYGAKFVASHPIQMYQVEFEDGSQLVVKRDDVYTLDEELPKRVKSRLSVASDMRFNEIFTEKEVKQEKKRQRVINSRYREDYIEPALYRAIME
# BAZ2B block: qHTS Assay for Inhibitors of BAZ2B; Bromodomain adjacent to zinc finger domain protein 2B (Homo sapiens), Q9UIF8; AlphaScreen BAZ2B-H3K14Ac peptide displacement; Potency, µM (titrated, usually from 114 µM), hits mostly inhibitors; 360,000 compounds, 4.4% hits; AID 504333, 2011; further: nearly all actives have a fitted effect of over 60% in size
#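 BAZ2B 50 nM plus b-H3(5-23)K14Ac 50 nM, PBS pH 7.4/0.01% Tween-20, 30 min RT; compound added (max 110 uM), 30 min RT; streptavidin donor/Ni-chelate acceptor beads 10 ug/mL final, 20 min dark; AlphaScreen read.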
# Numbers stand for hits; n = inactive; u = inconclusive; x = no result given; [ ] = another dose, or the depositor's remark. Hits are enriched below; roughly 12% of the tested compounds scored in any of these assays. The call rests on the fitted dose curve; in most records, active means well fitted curve in the direction sought with a large enough effect; inconclusive means small, poorly fitted or top-dose-only effect, or another doubt; inactive means no such curve, though single readings can be large; an effect the other way counts as inactive or inconclusive.
SMILES,HP1b binding inh,Sfp PPTase inh,G9a inh,JMJD2A Tudor,BAZ2B block
O=C(OCN1C(=O)c2ccccc2C1=O)c1cccnc1SC(F)F,n,n,n,n,n
COCCSc1ccccc1C(=O)Nc1ccncc1,n,n,u,n,n
COc1ccc(NC(=S)NCCCN2CCCC2=O)c(OC)c1,n,40µM,u,n,n
Cc1c(C(=O)c2ccc(Cl)c([N+](=O)[O-])c2)c2ccccn2c1CCC#N,u,n,u,u,u
CC1CCN(C(=O)COC(=O)C23CC4CC(CC(O)(C4)C2)C3)CC1,n,x,n[2.33 µM],n,n
CCc1ccc(S(=O)(=O)c2nnn3c2nc(N2CCOCC2)c2sccc23)cc1,u,x,n,n,u
Cc1[nH]c2ccccc2c1Cc1n[nH]c(=S)o1,n,n,8.9µM,79µM,n
Cc1ccc(NS(=O)(=O)c2cc3c(cc2C)NC(=O)CO3)cc1C,x,x,x,n,x
Cc1ccc2occ(CC(=O)N(Cc3ccc(N(C)C)cc3)C3CCS(=O)(=O)C3)c2c1 (configuration not stated),n,x,10µM,u,44.7µM
O=C(Nc1nc2nc(-c3ccccc3)cc(=O)n2[nH]1)c1ccc(Cl)cc1,n,x,u,u,79µM
O=C(COc1ccc(S(=O)(=O)NC2CCCCC2)cc1Cl)NCc1cccnc1,n,17.8µM,u,n,n
CCc1ccc2c(c1)C(NC(C)=O)C(=O)N2CC (configuration not stated),n,56µM,u,n,n
COc1ccc(-c2nnc3sc(-c4ccccc4OC)nn23)cc1,n,n,n,n,n
COc1cc(OC)c(NC(=O)N2CCOc3ccc(C)cc32)cc1Cl,n,x,n,n,n
COc1ccc(N=c2cc(-c3ccc(O)cc3)oc3ccccc23)cc1,u,n,u,35µM,45µM
O=C(OC1CCCCC1)c1ccc2c(c1)C1C=CCC1C(C(=O)O)N2 (configuration not stated),x,n,u,x,7.08µM
O=C1OCCN1N1CCOC1=O,n,x,x,n,x
COCCn1nnnc1C(c1cccc(C#N)c1)N1CCCCCC1 (configuration not stated),n,n,44.7µM,n,u
O=C(NCn1ccc(=O)[nH]c1=S)c1ccccc1,n,n,56µM,n,n
O=C(Nc1ccc2nc(SCC(=O)N3CCCC3)sc2c1)c1ccccc1F,n,x,n,n,n
CC1CC(C)(C)NC(=O)O1 (configuration not stated),n,n,n,n,n
CC1CC(=O)NN1C(=O)c1ccccc1 (configuration not stated),n,n,79µM,28µM,79µM
C[C@@H]1/C=C\CC(=O)OC[C@H]2O[C@@H](C=C[C@@H]2O)[C@H](C)/C=C\CC(=O)OC1,x,n,x,x,x
O=S1(=O)CCN(Cc2ccccn2)CC1,n,n,u,n,n
CSc1ccccc1NC(=O)CCc1ccccc1,n,n,n,n,n
SMILES,HP1b binding inh,Sfp PPTase inh,G9a inh,JMJD2A Tudor,BAZ2B block
CCOc1ccc(NC(=O)CN2C(=O)/C(=C3\SC(=S)N(C4CCS(=O)(=O)C4)C3=O)c3ccccc32)cc1 (configuration not stated),n,56.2µM,u,n,n
O=[N+]([O-])c1cc(S(=O)(=O)NC2=NCCCCC2)ccc1NCC1CCCCC1,n,n,44.7µM,44.7µM,x
COc1ccccc1C(=O)n1nc(-c2ccco2)nc1SC,n,n,u,n,n
O=C(c1ccc(Cl)c([N+](=O)[O-])c1)N1CCCc2ccccc21,n,n,u,n,u
Cn1c(=O)c(-c2cccs2)nc2cnc(N3CCOCC3)nc21,x,n,n[0.501 µM],x,x
CCCCC(CC(O)COCCC)c1n[nH]c(=S)n1-c1ccccc1 (configuration not stated),n,u,n[0.501 µM],16µM,n
CCOCCCn1c(=S)[nH]c2cc(C(=O)N3CCN(C4CCCCC4)CC3)ccc2c1=O,n,n,n,n,n
O=C(NCCOc1ccccc1-c1ccccc1)c1ccco1,n,n,n,n,n
Cc1ccc(S(=O)(=O)Nc2nc(C)c(C(=O)NNS(=O)(=O)c3ccccc3)s2)cc1,n,n,50µM,n,n

# Screening results deposited in PubChem by National Center for Advancing Translational Sciences (NCATS).
